Screening data from PubChem.
This is a sample that favours compounds with a hit; in the whole collection about 5.8% have one here.
PINK1 expr mod – A Quantitative High throughput Screen to Identify Chemical Modulators of PINK1 Expression; PINK1 immunofluorescence, high-content cytometry, 24 h; Potency, µM (top dose mostly 76.6 µM), for the others: at the highest dose activation (PINK1 increase), most hits filed as activators; 410,000 tested, 0.2% active; AID 624263, 2012; active = well fitted activation curve with a large enough effect; inconclusive = small, poorly fitted or top-dose-only effect; cell line not stated here; note: % of control where 0% means no effect; nearly all actives have a fitted effect of over 65% in size
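Decision-based qHTS: stable cells, 24 h exposure to five compound concentrations, CCCP as control. Fixed cells stained for PINK1 plus nuclear, mitochondrial and cell markers, cytometer read.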
12-LOX inh – Primary qHTS assay for inhibitors of human arachidonate 12S-lipoxygenase (ALOX12): Round 2; Polyunsaturated fatty acid lipoxygenase ALOX12 (Homo sapiens), P18054; 580,000 tested, 1.1% active; Potency, µM (doses to about 108 µM), for inactives: at the highest dose activity change, negative = inhibition, most hits filed as inhibitors; purified 12hLO, xylenol orange hydroperoxide absorbance; note: % is set by controls: 0 for no effect and ±100 for the full control effect
Target sequence (P18054 whole entry, looked up): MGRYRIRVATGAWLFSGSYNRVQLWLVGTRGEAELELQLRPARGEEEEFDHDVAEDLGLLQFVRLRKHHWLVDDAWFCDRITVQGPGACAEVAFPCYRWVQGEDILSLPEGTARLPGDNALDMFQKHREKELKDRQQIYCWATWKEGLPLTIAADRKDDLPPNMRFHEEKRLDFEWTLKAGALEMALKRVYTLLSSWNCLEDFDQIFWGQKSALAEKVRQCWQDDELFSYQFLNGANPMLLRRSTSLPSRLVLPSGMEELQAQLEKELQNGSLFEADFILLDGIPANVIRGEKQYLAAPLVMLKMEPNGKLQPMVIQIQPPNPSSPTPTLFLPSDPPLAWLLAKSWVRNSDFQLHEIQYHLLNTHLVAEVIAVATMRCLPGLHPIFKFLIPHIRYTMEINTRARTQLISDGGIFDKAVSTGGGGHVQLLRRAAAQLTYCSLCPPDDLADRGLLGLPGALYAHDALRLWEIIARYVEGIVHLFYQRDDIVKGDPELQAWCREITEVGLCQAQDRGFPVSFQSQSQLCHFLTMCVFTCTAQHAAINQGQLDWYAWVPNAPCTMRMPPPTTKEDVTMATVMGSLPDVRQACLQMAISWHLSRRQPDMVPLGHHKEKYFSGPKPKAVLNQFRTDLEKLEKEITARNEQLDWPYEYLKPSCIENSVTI
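Purified human 12hLO at 150 nM in 25 mM Hepes, 0.01% Triton X-100, pH 7.0, preincubated 15 min at room temperature with compound. Reaction started with 40 uM arachidonic acid, 30 min at room temperature. Hydroperoxide measured by Fe-xylenol orange, 573/405 nm absorbance ratio.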
MCF10A rerep – A quantitative high throughput screen for small molecules that induce DNA re-replication in MCF 10a normal breast cells; MCF 10A DNA re-replication, Hoechst nuclear intensity, 48 h; Potency, µM (titrated, usually from 46.1 µM), inactives show top-dose activity, positive = re-replication, usual class: activators; 350,000 tested, 2.9% active; note: % of control where 0% means no effect; nearly all actives have a fitted effect of over 50% in size
KB-3-1 tox – qHTS assay for MDR1-selective chemotherapeutics: Primary screen using the parental adenocarcinoma cell KB-3-1 | 400,000 tested, 1.4% active | Potency, µM (doses to about 46.1 µM), hits mostly cytotoxic | KB-3-1 viability, CellTiter-Glo ATP luminescence, 72 h | AID 1347075, 2019; note: % is set by controls: 0 for no effect and ±100 for the full control effect; nearly all actives have a fitted effect of over 60% in size
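KB-3-1 parental drug-naive adenocarcinoma cells in DMEM/10% FBS, incubated 72 h at 37 C with pin-transferred compounds across a concentration series. Viability by CellTiter-Glo luminescence; concentration-response curves fitted after normalization.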
SW480 rereplic – A quantitative high throughput screen for small molecules that induce DNA re-replication in SW480 colon adenocarcinoma cells; SW480 DNA re-replication, Hoechst DNA content imaging, 48 h; Potency, µM (titrated, usually from 46.1 µM), without a hit: top-dose re-replication activation, most hits filed as activators; 340,000 tested, 1.8% active; AID 624297, 2012; note: % of control where 0% means no effect; nearly all actives have a fitted effect of over 55% in size
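Image-based read-out: total Hoechst fluorescence of nuclei (405 nm excitation, 500-530 nm emission), with hits raising the fraction of high-intensity nuclei. SW480 colon cells incubated 48 hr with compounds at 37 C.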
KB-V1 cytotox – qHTS assay for MDR1-selective chemotherapeutics: Primary screen using the drug-selected MDR subline cells KB-V1 | KB-V1 MDR cells viability, CellTiter-Glo, 72 h | Potency, µM (doses to about 46.1 µM), hits mostly cytotoxic | 400,000 tested, 3.4% active | AID 1347076, 2019; note: % is set by controls: 0 for no effect and ±100 for the full control effect; nearly all actives have a fitted effect of over 60% in size
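In this primary screen, KB-V1 cells overexpressing P-gp are incubated with library compounds (lowest to highest concentration) for 72 h at 37 degrees C before a luminescent ATP viability read.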
The depositor's hits bear a star; i = inactive; ? = inconclusive; nt = no result given; [ ] = dose if it differs, or a comment. Unless noted, calls come from the whole dose curve; as a rule, active = well fitted curve in the direction sought with a large enough effect; inconclusive = small, poorly fitted or top-dose-only effect, or another doubt; inactive = no such curve, though single readings can be large; an effect the other way counts as inactive or inconclusive. Potency is the fitted concentration of half-maximal effect.

SMILES	PINK1 expr mod	12-LOX inh	MCF10A rerep	KB-3-1 tox	SW480 rereplic	KB-V1 cytotox
O=C1/C(=C\c2ccccc2)CCc2ccccc21	nt	2%	nt	nt	nt	nt
CCCc1ccc(S(=O)(=O)NCCc2ccncc2)cc1	-1%	0%	-2%	i	-12%	i
O=C(CNC(=O)c1ccc2c(c1)OCO2)N/N=C/c1cc(Br)ccc1O	11%	9%	7%	?	4.1µM*	i
O=C1N(Cc2ccc(F)cc2Cl)c2ccccc2C12OCCCO2	12%	-8%	24%	?	5%	18µM*
C=CCOC(=O)C(=O)/C=C/c1ccc2c(c1)Cc1ccccc1-2	3%	14µM*	?	i	4%	i
CCN(CC)CCn1c(=N)n(CC(O)COc2ccccc2)c2ccccc21 (configuration not stated)	1%	-9%	22%	i	21µM*	i
CCc1ccc(OC(=O)c2ccc(C)cc2)cc1	nt	-20%	nt	nt	nt	nt
O=C(CSc1nc2ccccc2n1-c1ccccc1)Nc1ncc(Cl)cc1Cl	6%	-10%	?	5.2µM*	7%	?
CCCSc1ncc(Cl)c(C(=O)Nc2sc3c(c2C(N)=O)CCCC3)n1	8.9µM*	-33%	nt	i	nt	i
O=C(NCc1ccc2c(c1)OCO2)c1nc(S(=O)(=O)Cc2ccccc2)ncc1Cl	-2%	-4%	?	21µM*	?	?
Cc1ccc(-c2cc(C(=O)O)c3ccccc3n2)o1	nt	11µM*	nt	nt	nt	nt
Cc1cccc(N(CC(=O)Nc2ccccc2C(=O)NCC2CCCO2)S(C)(=O)=O)c1C (configuration not stated)	nt	-35%	nt	nt	nt	nt
CC(C)CNC(=O)CC(C)Cc1nnc2c(=O)n(-c3cccc(F)c3)ccn12 (configuration not stated)	nt	2%	nt	nt	nt	nt
Clc1ccc(Cn2ncc3c(NCc4ccco4)ncnc32)c(Cl)c1	7%	?	?	?	?	?
O=C(NCCc1ccc(Cl)cc1)C1CCC(=O)N1C1CCCC1 (configuration not stated)	nt	-13%	-4%	i	-11%	i
Cc1cccc(NC(=O)CC2CC3CCC2C3)c1 (configuration not stated)	nt	2%	nt	nt	nt	nt
COc1ccc(-c2coc3cc(OCC(=O)Nc4nccs4)ccc3c2=O)cc1	nt	13%	nt	nt	nt	nt
O=C(CCN1CCC(c2ccccc2)C1)c1ccc2ccccc2c1 (configuration not stated)	nt	16µM*	nt	nt	nt	nt
O=C(c1ccccc1F)N1CCCC(c2nc3ccccc3o2)C1 (configuration not stated)	nt	3%	nt	nt	nt	nt
O=C(c1ccc(C(F)(F)F)cc1)N1CCC(c2nn(-c3ccc(F)cc3)c(=O)[nH]2)CC1	nt	22µM*	nt	nt	nt	nt
CC(=O)c1cccc(NC(=O)CCc2nc(CSc3nc4ccccc4o3)no2)c1	nt	11%	nt	nt	nt	nt
Cc1cnc(C)c(N2CCC(C(=O)NCc3cccs3)CC2)n1	4%	19%	6%	i	1%	i
Cc1cccc(OCCNC(=O)c2cccc(Oc3ccc(C(F)(F)F)cc3[N+](=O)[O-])c2)c1	5%	-2%	-2%	18µM*	3%	9.2µM*
O=C(CN1C(=O)CC(c2ccco2)Sc2ccccc21)Nc1ccc(C(F)(F)F)cc1 (configuration not stated)	3%	-15%	nt	i	nt	?
CCOC(=O)C1=C(CN2CCN(c3ccc(OC)cc3)CC2)NC(=O)NC1c1ccc(OC)cc1 (configuration not stated)	9%	?	nt	nt	nt	nt
COC(=O)CN1C(=O)Nc2ccc(Br)cc2C1c1ccccc1Cl (configuration not stated)	3%	nt	?	?	4%	i
CCOC(=O)c1c(C)[nH]c(-c2csc(N)n2)c1C	1%	?	16µM*	?	?	i
Cc1cc(C)nc(NC(N)=NCCc2ccccc2)n1	6%	-11%	18µM*	5.2µM*	16µM*	i
